In ChEMBL document CHEMBL3988442, “University of Dundee, Small-Polar-MMV Screening Library” (2021):

What follows are compounds tested against T1, Aspartate--tRNA(Asp/Asn) ligase (Mycobacterium tuberculosis (strain ATCC 25618 / H37Rv)) (UniProt P9WFW3) (assay: Assay for Asp RNA synthetase-1 from Mycobacterium tuberculosis). Conditions: 30 µM.
T1 sequence (whole entry): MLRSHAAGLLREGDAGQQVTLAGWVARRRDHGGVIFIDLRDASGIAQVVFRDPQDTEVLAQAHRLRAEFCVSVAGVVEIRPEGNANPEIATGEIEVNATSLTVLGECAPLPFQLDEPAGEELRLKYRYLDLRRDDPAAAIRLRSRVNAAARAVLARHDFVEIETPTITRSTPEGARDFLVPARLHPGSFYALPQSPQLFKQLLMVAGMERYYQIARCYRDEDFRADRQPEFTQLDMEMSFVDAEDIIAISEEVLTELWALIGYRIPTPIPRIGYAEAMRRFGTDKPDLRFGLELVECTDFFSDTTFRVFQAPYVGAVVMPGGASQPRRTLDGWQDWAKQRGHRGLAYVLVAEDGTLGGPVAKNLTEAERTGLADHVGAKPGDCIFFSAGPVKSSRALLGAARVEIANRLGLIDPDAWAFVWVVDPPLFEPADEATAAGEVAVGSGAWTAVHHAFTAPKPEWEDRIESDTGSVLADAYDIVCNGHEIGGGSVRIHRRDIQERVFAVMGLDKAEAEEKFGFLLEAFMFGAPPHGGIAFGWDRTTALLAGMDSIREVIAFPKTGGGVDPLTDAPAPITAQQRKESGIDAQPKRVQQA
Assay type: functional
Parameters: scale not given: direction of the effect not stated beside the values

| Compound | Percent Effect |
| --- | --- |
| O=C1CC(c2ccsc2)c2sc(C(=O)O)c(-c3ccccc3)c2N1 (stereo not drawn) | 1.95% |
| Cc1nc(NC2CCCC2)cc(C2CCN2C(=O)c2cccnc2)n1 (stereo not drawn) | 2.75% |
| CC(C)CCc1noc(CN2CCCN(C(=O)c3ccco3)CC2)n1 | -1.32% |
| CC1CCCN(Cc2c(C3CCOCC3)[nH]c3ncccc23)C1 (stereo not drawn) | 3.59% |
| CN(C)CC1CSCCCN1C(=O)Nc1ccc(C(C)(C)C)cc1 (stereo not drawn) | 0.656% |
| Cc1cc(C)n(-c2cncc(N3CCN(C(=O)C(C)(C)C)CC3)n2)n1 | 0.549% |
| O=C(c1cnccn1)N1CCN(Cc2csc(-c3ccccc3)n2)CC1 | 1.34% |
| Cc1nnc2n1CCN(Cc1ncc(-c3ccc(Cl)cc3)o1)C2 | -2.3% |
| CCc1cnc(CN2CCC(N(C)Cc3noc(C4CC4)n3)C2)o1 (stereo not drawn) | -1.09% |
| CCC(=O)N1CCC(Cc2nccnc2Nc2ccccn2)CC1 | -0.309% |
| CC(O)CN1CCN(C(=O)c2cc3ccccc3[nH]c2=O)CC1 (stereo not drawn) | -2.04% |
| CCn1nc(C)c(CCNC(=O)C2CCCN(C(=O)N(C)C)C2)c1C (stereo not drawn) | -4.2% |
| CC(=O)N1[C@H](Cn2cncn2)C[C@@H]2CN(c3ccc(C)nn3)CC[C@@H]21 | -1.81% |
| Cc1cc(NC(=O)CCN(CC2CCOC2)C2CC2)no1 (stereo not drawn) | -6.8% |
| CCCNC(=O)c1cc2c([nH]c1=O)CC(c1cccs1)CC2=O (stereo not drawn) | -5.46% |
| Cc1nc(C)n(CC2CN(CCOc3ccccc3F)CCO2)n1 (stereo not drawn) | -0.955% |
| Cc1cc(C)n(CC(=O)N2CCC(c3nc(C)no3)CC2)n1 | 3.56% |
| COc1ccc(OCC(=O)NS(=O)(=O)c2cc(F)ccc2F)cc1 | -1.01% |
| Cn1nc(CNC(=O)C2CCCC2)cc1C1CC1 | 0.0146% |
| CN(C)CCCn1ccnc1C1CCCN(c2cc(N)ncn2)C1 (stereo not drawn) | -0.232% |

What follows are compounds tested against Shiga toxin 2 (Escherichia coli O157:H7) (UniProt P09385+P09386) (assay: E. coli 0.157:H7 Shiga Toxin SOP - stx2 screening assay). Conditions: 30 µM.
Assay type: functional
Parameters: scale not given: direction of the effect not stated beside the values

| Compound | Percent Effect |
| --- | --- |
| Cc1nn(C)c(N2CCOCC2)c1CNC1CCc2cc(F)ccc21 (stereo not drawn) | -5.02% |
| COC(=O)[C@H](C)NC(=O)c1cc(-c2cccc(Cl)c2)no1 | 5.33% |
| Cc1cnc(C(=O)N(CCN(C)C)Cc2ccc(Cl)cc2)cn1 | 5.25% |
| CC(C)OCCN(Cc1cccc(O)c1)C1CCC(O)CC1 (stereo not drawn) | -13.5% |
| COc1cn(-c2ccccc2)nc1C(=O)NCCCN1CCCC(C)C1 (stereo not drawn) | 7% |
| CC(=O)N(C)c1nc(CN2CCCCC2Cn2cncn2)cs1 (stereo not drawn) | 9.21% |
| CCc1nnc2n1CCN(C(=O)c1cnc3ccccc3n1)C2 | 0.361% |
| COc1ccc(CNC(=O)NCC2CCOC2)c(C(F)(F)F)c1 (stereo not drawn) | -3.72% |
| COc1ccnc(N2CCN(C(=O)c3cnn(C)c3C3CC3)CC2)n1 | 11.7% |
| Cc1cc(CN2CCN(c3ccc4nncn4n3)C(C)C2)no1 (stereo not drawn) | -29.9% |
| O=C(CN1CC(n2cccn2)C1)NCCCc1ccccc1 | -22.1% |
| CCN1CCN(c2ccc(CNC(=O)c3ccc(Cl)o3)cn2)CC1 | -41.7% |
| CC(=O)NC1CCCN(C(=O)NCc2ccc(-c3ccn[nH]3)cc2)C1 (stereo not drawn) | 1.62% |
| CN1C(=O)C[C@@H]2[C@@H]1CCN2S(=O)(=O)Cc1ccccc1 | -4.62% |
| O=C(c1cnco1)N1CCCC(Cc2nccs2)C1 (stereo not drawn) | -2.47% |
| CCCNC(=O)C1CCN(Cc2csc(C(C)(C)C)n2)CC1 | 7.25% |
| CNC(=O)c1ccc(C(=O)N2CCCC(n3cc(C)cn3)C2)cn1 (stereo not drawn) | -41.9% |

| Compound | Percent Effect |
| --- | --- |
| CC(=O)NCCc1ccc(C(=O)N2CCCC2c2cnn(C)c2)cc1 (stereo not drawn) | 21.3% |
| O=C(C1=CCCCC1)N1CCC2(CC1)COC(COc1ccccn1)C2 (stereo not drawn) | -19.1% |
| Cc1cc(C)n(Cc2cccc(C(=O)NCCN3CCOCC3)c2)n1 | -69.3% |
| O=C1CC(c2ccsc2)c2sc(C(=O)O)c(-c3ccccc3)c2N1 (stereo not drawn) | 17.4% |
| Cc1nc(NC2CCCC2)cc(C2CCN2C(=O)c2cccnc2)n1 (stereo not drawn) | 2.33% |
| CC(C)CCc1noc(CN2CCCN(C(=O)c3ccco3)CC2)n1 | -9.12% |
| CC1CCCN(Cc2c(C3CCOCC3)[nH]c3ncccc23)C1 (stereo not drawn) | 12.7% |
| CN(C)CC1CSCCCN1C(=O)Nc1ccc(C(C)(C)C)cc1 (stereo not drawn) | 11.6% |
| Cc1cc(C)n(-c2cncc(N3CCN(C(=O)C(C)(C)C)CC3)n2)n1 | -19.9% |
| O=C(c1cnccn1)N1CCN(Cc2csc(-c3ccccc3)n2)CC1 | 26.4% |
| Cc1nnc2n1CCN(Cc1ncc(-c3ccc(Cl)cc3)o1)C2 | 25.1% |
| CCc1cnc(CN2CCC(N(C)Cc3noc(C4CC4)n3)C2)o1 (stereo not drawn) | -33.4% |
| CCC(=O)N1CCC(Cc2nccnc2Nc2ccccn2)CC1 | 11.3% |
| CC(O)CN1CCN(C(=O)c2cc3ccccc3[nH]c2=O)CC1 (stereo not drawn) | 2.32% |
| CCn1nc(C)c(CCNC(=O)C2CCCN(C(=O)N(C)C)C2)c1C (stereo not drawn) | 14.2% |
| CC(=O)N1[C@H](Cn2cncn2)C[C@@H]2CN(c3ccc(C)nn3)CC[C@@H]21 | -4.03% |
